High-throughput results (PubChem BioAssay)
LmPK inh – LmPK (Leishmania mexicana) enzyme inhibition; Q27686; purified LmPK, Kinase-Glo ATP luminescence, 1 h; Potency, µM (doses to about 57.5 µM), actives largely listed as inhibitors; hit rate 0.37% among 290,000; AID 1721
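ATP generated from ADP (0.1 mM) and PEP (0.5 mM) by 0.1 nM LmPK over 1 h at room temperature (pH 7.2 imidazole buffer) was detected by coupled luciferase luminescence. Values were normalized to uninhibited and no-enzyme wells.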
CHX counter – counter-screen hit for Shiga toxin inhibitors, cycloheximide; cell reporter, cycloheximide protein synthesis inhibition counterscreen; max response, %; hit rate 12% among 300,000; AID 2314; in the data active = max response mostly above about 13%, no sharp cut-off; inactive = mostly below about 14%; note: read at 38.3 µM for the half of the compounds with a filed dose
NS1 function inh – inhibitors of influenza NS1 protein function. Potency, µM (doses to about 46.1 µM). hit rate 0.4% among 270,000. AID 2326; calls by dose curve; note: actives are rising curves; nearly all actives have a fitted effect of over 50% in size
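S. cerevisiae expressing influenza A NS1, grown in glucose, washed, then diluted 1:100 into pH 6.0 -URA galactose medium with 23 nl compound. Growth recovery read as OD600; NS1-free strain serves as control.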
FBPA Giardia inh – blocks Giardia fructose-bisphosphate aldolase activity | hit rate 0.71% among 290,000 | AID 2451 | Potency, µM (series often up to 59.6 µM), usual class: inhibitors | purified Giardia FBPA; note: nearly all actives have a fitted effect of over 55% in size
Target sequence (A8B2U2 whole entry, looked up): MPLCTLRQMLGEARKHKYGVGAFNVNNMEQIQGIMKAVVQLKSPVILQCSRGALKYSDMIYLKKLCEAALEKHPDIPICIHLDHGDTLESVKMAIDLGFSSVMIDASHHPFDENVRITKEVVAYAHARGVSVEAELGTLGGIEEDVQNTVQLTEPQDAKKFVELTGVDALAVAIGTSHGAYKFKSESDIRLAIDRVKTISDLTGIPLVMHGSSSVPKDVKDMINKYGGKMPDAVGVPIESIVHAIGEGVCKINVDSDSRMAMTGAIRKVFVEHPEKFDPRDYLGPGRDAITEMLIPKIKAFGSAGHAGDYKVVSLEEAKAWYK
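40 nM FBPA preincubated 10 min at RT with compound (up to 57.5 uM final), then substrate plus GAPDH/TPI/NAD/arsenate coupling and diaphorase/resazurin added. Fluorescence read after 20 min at RT, 525/598 nm.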
Shiga inhibitor – Shiga toxin inhibition; hit rate 9.2% among 290,000; inhibition, % at 38.7 µM; Vero cells, Shiga toxin protein synthesis inhibition reporter; in the data active = inhibition mostly above about 28%, no sharp cut-off; inactive = mostly below about 43%
Hits are given with their value; 0 = inactive; ? = inconclusive; - = no result shown; [ ] = another dose, or the depositor's remark. Compounds with a hit are over-represented: about 14% of the library has one in this group of screens. Unless noted, calls come from the whole dose curve; as a rule, active = well fitted curve in the direction sought with a large enough effect; inconclusive = small, poorly fitted or top-dose-only effect, or another doubt; inactive = no such curve, though single readings can be large; an effect the other way counts as inactive or inconclusive.

SMILES | LmPK inh | CHX counter | NS1 function inh | FBPA Giardia inh | Shiga inhibitor
CSCCCNC(=S)N1CCc2ccccc2C1 | 0 | 29 | - | 0 | 0
Cc1ccc(-c2cc(N)nc(-c3ccccc3)c2)cc1 | 0 | 27.5 | 0 | 0 | 60.4
N#CCCCS(=O)(=O)c1nnnn1C1CCCCC1 | - | - | - | 0 | -
O=C(N[C@@H](Cc1c[nH]c2ccccc12)C(=O)O)C1CCN(S(=O)(=O)c2cccs2)CC1 | 0 | 0 | 0 | 0 | 0
O=C(NCCc1ccc(C(F)(F)F)cc1)C1COc2ccccc2O1 (centres undefined) | 0 | 42.4 | 0 | 0 | 112.2
O=C(C[C@H]1C(=O)N(CCc2ccccc2)C[C@@H]1Cc1ccccc1)Nc1ccccc1 | 0 | 0 | 0 | 0 | 0
COc1ccc([C@]23Cc4ccccc4C(O2)C2=C(O3)C(=O)c3ccccc3C2=O)cc1 | 0[11.5 µM] | 19 | 0 | 0[12.9 µM] | 0
NS(=O)(=O)c1ccc(N/C=C\C(=O)c2ccncc2)cc1 | 0 | 0 | 0 | 0 | 0
COc1cc(CNc2ccc3[nH]c(=O)[nH]c3c2)ccc1OCc1ccccc1C | 0 | 0 | 0 | 0 | 0
O=C(/C=C/c1ccc([N+](=O)[O-])cc1)c1ccco1 | 0 | 0 | 0 | 0 | 0
CC(C)[C@H](Nc1ncnc2c1oc1ccccc12)C(=O)O | 0 | 0 | 0 | 0 | 0
CCCC(=O)OC/C(O)=C(\C#N)c1nc2ccccc2[nH]1 | 0 | 0 | 0 | ? | 0
CCN(Cc1ccncc1)C(=O)CCc1nnc(CCC2CCCCC2)o1 | 0 | 23 | 0 | 0 | 39
O=C(N/N=C/c1cccnc1)c1cccc(NC(=O)c2cccc(Br)c2)c1 | 0 | 0 | 0 | 0 | 0
Cc1nc(Nc2ccccc2)sc1C(=O)Nc1ccccc1 | 0 | 39 | 0 | 0 | 59
c1ccc(-c2csc(N3CCN(c4ccccn4)CC3)n2)cc1 | 0 | 30.8 | 0 | 0 | 77.8
c1ccc(Oc2nc(NC3CCCCC3)c3[nH]cnc3n2)cc1 | - | 0 | - | 15.8µM | 0
O=C(N=Nc1c(O)[nH]c2ccccc12)c1cccs1 | 16µM | 39 | - | 0 | 107
O=C(/C=C/c1ccc(Cl)cc1)Nc1ccc(N2CCCCC2)cc1 | 0 | 0 | 0 | 0 | 0
Cn1c(=O)n(CCCOc2ccc(Cl)cc2)c2ccccc21 | 0 | 19 | 0 | 0 | 0
C(/C=C/c1ccco1)=N/N1CCN(c2ccccc2)CC1 | 0 | 34 | 0 | 0 | 106
COc1ccc2nc(N/C(N)=N/C(=S)Nc3ccccc3)nc(C)c2c1 | 0 | 24 | - | 0 | 69
COc1ccc(-c2cc(C(F)(F)F)nc(S(=O)(=O)CCCC(=O)Nc3cccnc3Cl)n2)cc1OC | 0 | 19.3 | - | 0 | 0
Cc1ccc(N2CC(C(=O)NC3CCC(C)CC3)CC2=O)cc1 (centres undefined) | 0 | 0 | 0 | - | 0
O=C1CCCc2nc(N3CCCCC3)sc21 | 0 | 30 | 0 | 0 | 51
SMILES | LmPK inh | CHX counter | NS1 function inh | FBPA Giardia inh | Shiga inhibitor
Cc1ccc(NC(=O)n2ncc3c(C)cccc32)cc1F | 0 | 72 | 0 | 0 | 106
CN1CCN(C(=O)/C=C/c2ccc3c(c2)OCO3)CC1 | 0 | 26 | 0 | 0 | 0
C/C(=N\NC(=O)c1ccc(Br)cc1)c1ccccc1 | 0 | 55 | 0 | 0 | 113
COc1ccccc1NC(=O)Nc1nc2ccc(S(N)(=O)=O)cc2s1 | 0 | 67 | 0 | 0 | 89
COc1ccc(OC)c(C(C)NC(=O)C23CC4CC(CC(C4)C2)C3)c1 (centres undefined) | 0 | 0 | 0 | 0 | -
CC(c1ccon1)N(C)C(=O)CCc1nnc(C2(c3ccc(Cl)cc3)CCC2)o1 (centres undefined) | 0 | 21 | 0 | 0 | 48
N#C/C(=C/c1ccc(OCc2ccc(C(=O)O)cc2)cc1)C(=O)Nc1ccccc1 | 0 | 0 | 0 | 0 | 0
Nc1nc(SCc2ccc3c(c2)OCCO3)n[nH]1 | 0 | 0 | 0 | 0 | 71
O=c1cnc2cnc(N3CCOCC3)nc2n1Cc1ccc(F)cc1 | - | - | - | 0 | -
COC(=O)c1ccc(COc2ccc(C=O)cc2OC)o1 | 0 | 0 | 0 | 0 | 0
CCc1ccc(N2C(=O)CN(Cc3sccc3C)C2=S)cc1 | 0 | 20.5 | - | 0 | 51.1
COc1ccc(NCc2ccc([N+](=O)[O-])s2)cc1 | 0 | 21 | 0 | 0 | 0
O=C(Nc1ccccc1)OCCOc1ccccc1 | 0 | 32 | 0 | 0 | 61
O=C1c2ccccc2CCC1C(O)c1ccccn1 (centres undefined) | 0 | 39 | 0 | 0 | 0
C/C(=N\OC(=O)Nc1ccc(Cl)cc1)c1ccc(F)c(F)c1 | 0 | 17 | 0 | 0 | 54
CC(=O)OCC1OC(c2cc(C)cc(C)c2)C=CC1OC(C)=O (centres undefined) | - | - | - | 0[12.9 µM] | -
Cc1noc(C)c1-c1ccc2ncnc(NC3CCCc4ccccc43)c2c1 (centres undefined) | - | 0 | - | 0 | 0
CC(C)=CC(=O)OCC(=O)Nc1ccc(Cl)cc1 | 0 | 23.5 | 0 | 0 | 41.4
Cc1ccc(CCC(=O)Nc2ccc(Cl)cc2)o1 | 0 | 18 | 0 | 0 | -
CCC(C)C(=O)Nc1ccc(OC)cc1[N+](=O)[O-] (centres undefined) | 0 | 0 | 0 | 0 | 0
c1ccc2c(N3CCCCC3)nc(N3CCCCC3)nc2c1 | 0 | 0 | 0 | 0 | 0
COC(=O)c1c(NC(=O)C2COc3ccccc3O2)sc2c1CCN(C(C)=O)C2 (centres undefined) | 0 | 0 | 0 | 0 | 0
Cc1ccc(S(=O)(=O)NCC2CCC(C(=O)NCCCN3CCCC3=O)CC2)cc1 (centres undefined) | 0 | 0 | 0 | - | 0
Cc1cc(NC(=O)c2ccc3c(c2)OCCO3)ccc1NC(=O)c1ccco1 | ? | 0 | 0 | 0 | 0
CCC#CCOCC(=S)Nc1ccccc1 | - | - | - | 0 | -
SMILES | LmPK inh | CHX counter | NS1 function inh | FBPA Giardia inh | Shiga inhibitor
CCOC(=O)C1=C(C)N(c2ccccc2)C(=O)/C1=C\c1ccco1 | 0 | 0 | 0 | 0 | 0
Cc1ccc(-c2nnn(CC(=O)N3CCC(C)CC3)n2)o1 | 0 | 0 | 0 | 0 | 0
Clc1cccc(-c2cc3nc4c(c(NCc5ccco5)n3n2)CCCC4)c1 | 0 | 47.0 | 0 | 0 | 131.2
COc1ccc(S(=O)(=O)Nc2ccc(S(=O)(=O)Nc3nccs3)cc2)cc1 | 0 | 0 | 0 | 0 | 0
COc1ccc(C(=O)N=C2SC3CS(=O)(=O)CC3N2c2ccc(C(C)=O)cc2)cc1 (centres undefined) | 0 | 0 | 0 | 0 | 0
CCCc1cc(=O)n2[nH]c(C)c(-c3ccc(OC)cc3)c2n1 | 0 | 0 | 0 | ? | 0
CN(Cc1ccccc1)C(=O)CCC1CCN(C(=O)CC2=CCCCC2)CC1 | 0 | 0 | 0 | 0 | 0
N#Cc1c(N2CCOCC2)nsc1-c1ccc(C(F)(F)F)cc1 | 0 | 29 | 0 | 0 | 0
Cc1ccccc1C(=O)NNC(=S)NC(=O)c1cccs1 | 0 | 21.4 | 0 | 0 | 0
CCCCOC(=O)c1ccc(NC(=S)NC(=O)c2c(Cl)cnn2CC)cc1 | 0 | 0 | 0 | 0 | 0
Cc1ccc(CNC(=O)COC(=O)c2cncc(Br)c2)cc1 | 0 | 0 | - | 0 | 0
Cc1ccc(/C=N/NC(=O)c2ccoc2C)o1 | ? | 44 | 0 | 0 | 117
Cc1cc(Cl)c2oc(C(=O)N3CCN(C4CCS(=O)(=O)C4)CC3)c(C)c2c1 (centres undefined) | 0 | 0 | 0 | 0 | 0
COc1ccc(C)cc1Nc1nc(N)c2cc(OC)c(OC)cc2n1 | 0 | 0 | 0 | 0 | 0
Cc1ccccc1Nc1nc(CSc2nnc(-c3ccoc3C)n2C)cs1 | 0 | 21 | 0 | 0 | 0
